The text below walks through data of PubChem BioAssay (NCI).

The panel holds about 83,000 compounds, 20% with a hit somewhere; the sample as a whole holds those more often.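 In brief: 96-well plates, 48 h treatment, single concentration, percent growth endpoint.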 Values without a mark were called inactive. Activity calls are given as the source filed them. How the source made its calls: active means growth percent below 10; inactive means the rest.

Common to all, as to test: NCI-60 one-dose screen, 48 h (100 = growth as untreated, 0 = no growth, -100 = all killed)
What all share (settings): 10 µM unless noted

For experiment [1], the system named is DU-145 prostate.
For experiment [2], the system named is K-562 leukemia.
The subject of experiment [3] is MALME-3M melanoma.
Experiment [4] deals with MDA-MB-231 breast.
The test system of experiment [5] is RXF 393 renal.
Experiment [6] concerns SF-268 CNS.
The test system of experiment [7] is SF-295 CNS.
Experiment [8] deals with SF-539 CNS.
For experiment [9], the system named is UACC-257 melanoma.
Experiment [10] relates to M14 melanoma.

Turning to `O=C(Nc1nc2ccc(F)cc2s1)c1cccnc1Nc1ccc(Cl)cc1`, the growth in experiment [1] was 44.3%; in experiment [2], 5.7% (active); in [3], 3.74% (active); in experiment [4], 50.7%; in experiment [5], 59.8%; in experiment [6] it was 37.2%. Further, the growth in [7] was 17.4%; in [8], 50.3%; in experiment [9], 43%; in [10], 53.8%.

In the case of `C[C@@H]1CCC[C@H]1CC(N)C(=O)O` (stereo not given in full), the growth in experiment [1] was 106%; in [2] it was 99%; in [3], 149%; in experiment [4], 121%; in experiment [5], 117%; in experiment [6], 105%. The growth in experiment [7] was 106%; in experiment [8], 105%; in [9] it was 106%; in experiment [10] it was 98.8%.

Consider `Oc1c(Cl)cc(Cl)c2ccc(Cn3cc(-c4ccc(C(F)(F)F)cc4)nn3)nc12`, for which the growth in experiment [1] was 48.9%; in experiment [2], 4.56% (active); in experiment [3], 45.5%; in [4] it was 86.7%; in experiment [5], 5.98% (active); in experiment [6], 83.9%. Moreover, the growth in experiment [7] was 104%; in experiment [8], 69.4%; in experiment [9], 58.1%; in experiment [10], 55.5%.

For the molecule `COc1cnc2c(c1)C(=O)c1c-2n(CCCNCCO)c(=O)c2ccncc12`, the growth in experiment [1] is 3.45% (active); in [2] it was 5.84% (active); in experiment [3], -30.4% (active); in experiment [4], 6.98% (active); in experiment [5], -11.1% (active); in [6] it was 14.8%. Besides, the growth was 6.34% (active) in [7], -15.2% (active) in experiment [8], -19.3% (active) in [9] and -1.26% (active) in experiment [10].

As to `COC(=O)c1c2c(c(C)[n+]([O-])c1C)C(=O)C(NCc1ccc(Cl)cc1)=CC2=O`, the growth in [1] was 86.6%; in experiment [2] it was 28.7%; in experiment [3], -75.4% (active); in experiment [4], 48.7%; in experiment [5], 86.6%; in experiment [6], 76.8%. In addition, the growth in experiment [7] was 87.6%; in experiment [8], 85.3%; in [9], 17.8%; in experiment [10] it was 39.6%.

In the case of `O=[N+]([O-])c1ccc(-c2nc(N3CCOCC3)c3c4c(sc3n2)CCCC4)cc1`, the growth is 113% in [1]; 99.6% in [2]; 89.2% in experiment [3]; 81% in experiment [4]; 104% in experiment [5]; 94.8% in experiment [6]. The growth was 87.4% in experiment [7], 102% in experiment [8], 92.7% in experiment [9] and 85.6% in [10].

With `CC(=O)Cc1nsc(NC(=O)c2cc(-c3cc(Cl)cc(Cl)c3)oc2C)n1`, the growth in [1] was 108%; in [2], 100%; in experiment [3] it was 111%; in experiment [4], 104%; in [5], 105%; in [6] it was 88.1%. The growth in experiment [7] is 99.4%; in experiment [8], 98.5%; in [9], 89%; in experiment [10] it was 105%.

For the molecule `O=C(/C=C/c1ccc(Cl)cc1)c1cccc(Nc2nc(Nc3ccccc3)nc(Nc3ccccc3)n2)c1`, the growth was 121% in experiment [1]; 71.4% in [2]; 95.6% in [3]; 80.7% in [4]; -30.3% (active) in experiment [5]; 113% in experiment [6]. The growth in [7] was 62.2%; in experiment [8], 116%; in [9], 103%; in [10] it was 94.2%.

In the case of `C=CCn1c(SCC(=O)NCc2cc(C)c(O)c(C)c2)nc2ccc(Cl)cc2c1=O`, the growth is 105% in [1]; 58.6% in [2]; 98.8% in experiment [3]; 111% in experiment [4]; 98.6% in experiment [5]; 99.2% in experiment [6]. In addition, the growth in experiment [7] is 91.1%; in experiment [8], 101%; in experiment [9], 102%; in [10], 115%.

Regarding `NC(=O)CCC(C(=O)O)N1C(=O)c2ccc(O)cc2C1=O` (stereo not given), the growth in experiment [1] was 118%; in experiment [2] it was 72.2%; in [3] it was 157%; in experiment [4] it was 113%; in experiment [5], 115%; in [6], 111%. For the same molecule, the growth was 91.7% in experiment [7], 106% in experiment [8], 107% in experiment [9] and 108% in experiment [10].

For the molecule `O=CC1(C2(C=O)c3ccccc3-c3ccccc32)c2ccccc2-c2ccccc21`, the growth is -63.3% (active) in experiment [1]; -13.6% (active) in experiment [2]; -71.8% (active) in [3]; -12.5% (active) in [4]; -61.4% (active) in [5]; -46.9% (active) in experiment [6]. In addition, the growth in experiment [7] is -59.8% (active); in experiment [8] it was -64.5% (active); in experiment [9] it was -76.1% (active); in [10], -67.1% (active).

For `Clc1ccc(Nc2nnc(COc3ccccc3)c3ccccc23)cc1`, the growth is 10.4% in experiment [1]; 2.77% (active) in experiment [2]; -13.5% (active) in experiment [3]; 11.4% in [4]; -5.93% (active) in experiment [5]; 13.2% in experiment [6]. Further, the growth in [7] is -1.11% (active); in experiment [8] it was 8.42% (active); in experiment [9] it was -24.9% (active); in experiment [10], -9.99% (active).

In the case of `CS(=O)(=O)Nc1cc(-c2ccc3ncnc(Nc4ccc5c(cnn5Cc5ccccn5)c4)c3c2)cnc1Cl`, the growth was 90% in experiment [1]; 92.1% in [2]; 39.5% in [3]; 71.5% in [4]; 72.8% in experiment [5]; 51.5% in experiment [6]. In addition, the growth in experiment [7] was 91.5%; in [8], 69.9%; in experiment [9] it was 88.1%; in experiment [10], 75.5%.

For `Oc1c(Cl)cc(Cl)c2ccc(Cn3cc(-c4cc(C(F)(F)F)cc(C(F)(F)F)c4)nn3)nc12`, the growth is 21.9% in [1]; 6.87% (active) in [2]; -13.2% (active) in experiment [3]; 87% in experiment [4]; -12.8% (active) in experiment [5]; 77.2% in [6]. Further, the growth was 106% in [7], 43.3% in experiment [8], 49.9% in experiment [9] and 47.8% in experiment [10].

For `N#Cc1cccc(NC(=O)c2oc3ccccc3c2-c2cnn(-c3ccccc3)c2)c1`, the growth in experiment [1] is 105% [50 µM]; in experiment [2], 4.93% [50 µM] (active); in experiment [3] it was 101% [50 µM]; in [4] it was 82.7% [50 µM]; in [5] it was 75.7% [50 µM]; in experiment [6], 92.4% [50 µM]. The growth in [7] was 74% [50 µM]; in experiment [8] it was 81.5% [50 µM]; in experiment [9], 94.7% [50 µM]; in [10], 84% [50 µM].

Regarding `COc1ccc(/C=C2\COc3ccc(O)c(O)c3C2=O)cc1`, the growth in experiment [1] was 19.4%; in experiment [2] it was 13.4%; in experiment [3], -26.3% (active); in [4], -11.4% (active); in experiment [5], 2.29% (active); in experiment [6], 2.86% (active). Also, the growth was 48.5% in experiment [7], -36.9% (active) in experiment [8], 14.8% in experiment [9] and 8.06% (active) in experiment [10].

As to `CC(=O)N(N=Nc1ccccc1)c1cccc2ccccc12`, the growth is 9.87% (active) in experiment [1]; 89.5% in experiment [2]; 128% in [3]; 78.2% in experiment [4]; 89.6% in experiment [5]; 92.8% in experiment [6]. Also, the growth was 68.2% in experiment [7], 111% in [8], 103% in [9] and 90.9% in experiment [10].

Regarding `Cn1c(-c2ccc(Br)cc2)c(O)c(=O)c2c(F)cccc21`, the growth in experiment [1] was 54.4%; in [2], 100%; in experiment [3], 55.2%; in experiment [4], 54.5%; in experiment [5], 66.1%; in experiment [6], 47%. The growth in [7] is 48.4%; in experiment [8], 57.4%; in experiment [9], 71.4%; in experiment [10], 50.6%.

In the case of `O=C(Cn1cc(CN2CCCCCC2)nn1)Nc1ccc2c(ccn2Cc2ccccc2)c1`, the growth in experiment [1] was 101%; in [2], 79.5%; in experiment [3], 91.1%; in experiment [4], 86%; in [5], 91.4%; in experiment [6], 93.6%. Besides, the growth in experiment [7] was 99.6%; in [8], 92.6%; in [9], 101%; in experiment [10] it was 94.1%.

Consider `CCCCCCCCCCCCCCCCCCOc1ccccc1CC(=O)NCC[N+]1(C)CCCC1`, for which the growth in experiment [1] is 56.8%; in [2], 36.9%; in experiment [3], 52.4%; in [4] it was 43.1%; in experiment [5] it was 4.86% (active); in [6], 31%. In addition, the growth in [7] was 86.5%; in [8], 82.1%; in experiment [9], 93.2%; in experiment [10], 65.8%.

As to `N#Cc1c(-c2ccc(Cl)cc2)nc(SCC(=O)NC2=NN=C(c3ccccc3)CS2)[nH]c1=O`, the growth in [1] is 105%; in experiment [2], 42.4%; in experiment [3] it was 75%; in [4], 78.1%; in experiment [5], 84.5%; in experiment [6], 91.4%. The growth was 107% in experiment [7], 91.4% in [8], 84% in experiment [9] and 72.3% in [10].

Take `CSc1nc2sc3c(c2c(=O)n1-c1ccc([N+](=O)[O-])cc1)CCCCC3`: the growth is 99% in [1]; 94.1% in experiment [2]; 91.4% in experiment [3]; 75.3% in [4]; 84.1% in [5]; 98.7% in [6]. The growth in experiment [7] was 68.8%; in experiment [8], 95.3%; in [9], 91.2%; in experiment [10], 94.9%.

Turning to `CC1(C)CC[C@]2(c3nnc(-c4ccncc4)o3)CC[C@H]3C(=CC[C@H]4[C@@]3(C)CC[C@H]3C(C)(C)C(=O)CC[C@]43C)[C@@H]2C1`, the growth in experiment [1] was 86.3%; in experiment [2], 40.8%; in experiment [3], 86.9%; in experiment [4] it was 72.8%; in [5] it was 79%; in [6], 81.4%. In addition, the growth in experiment [7] is 89.7%; in experiment [8] it was 76.3%; in [9], 70.6%; in [10] it was 84%.

As to `O=C(CSc1nc2sc3c(c2c(=O)n1-c1ccccc1)CCCCC3)N/N=C/c1ccc(F)cc1`, the growth is -0.517% (active) in experiment [1]; 64.2% in experiment [2]; 11.3% in experiment [3]; -26.1% (active) in [4]; 5.3% (active) in experiment [5]; 7.96% (active) in [6]. Besides, the growth in experiment [7] is 16.9%; in experiment [8] it was -39.9% (active); in [9], 74.6%; in experiment [10], 51.6%.
